Measurements published in PubChem BioAssay (NCATS).
Records with an inconclusive call do not appear. Activity calls are given as the source filed them. The call rests on the fitted dose curve; in most records, active means well fitted curve in the direction sought with a large enough effect; inconclusive means small, poorly fitted or top-dose-only effect, or another doubt; inactive means no such curve, though single readings can be large; an effect the other way counts as inactive or inconclusive.

What follows are compounds tested against Phosphoglycerate kinase, glycosomal (Trypanosoma brucei brucei) (UniProt P07378) (assay: qHTS Validation Assay to Find Inhibitors of Phosphoglycerate Kinase (AID 504547;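 further: control wells lack PGK and mark full inhibition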)). Details: enzymatic PGK inhibition, coupled luminescence read-out; series mostly up to 57.5 µM; activity, negative = inhibition: at the top concentration.
Chain of Phosphoglycerate kinase, glycosomal (Trypanosoma brucei brucei) (P07378 whole entry, looked up): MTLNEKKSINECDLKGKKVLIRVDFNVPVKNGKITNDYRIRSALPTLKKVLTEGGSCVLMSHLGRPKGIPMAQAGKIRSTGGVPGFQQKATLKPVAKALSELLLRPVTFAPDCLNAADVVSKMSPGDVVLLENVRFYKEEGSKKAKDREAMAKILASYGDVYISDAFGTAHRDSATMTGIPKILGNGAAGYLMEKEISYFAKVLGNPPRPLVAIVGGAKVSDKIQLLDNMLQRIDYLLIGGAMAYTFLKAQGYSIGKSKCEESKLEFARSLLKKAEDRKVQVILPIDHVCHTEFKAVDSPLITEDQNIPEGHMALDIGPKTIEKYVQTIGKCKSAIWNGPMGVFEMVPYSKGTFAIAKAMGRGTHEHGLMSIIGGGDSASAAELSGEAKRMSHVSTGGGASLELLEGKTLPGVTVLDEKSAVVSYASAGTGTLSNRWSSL
Procedure, shortened: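 Substrate/PGK mix plus compound; reaction started with GAPDH (100nM final) to form 1,3-BPG; 60 min RT; Kinase-Glo Plus 10 min; luminescence. TEA 100mM pH 7.6, MgCl2 5mM, Tween-20 0.01%.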

| Structure (SMILES) | activity, negative = inhibition | Potency |
| --- | --- | --- |
| CCOC(=O)c1ncn2c1CN(C)C(=O)c1cc(F)ccc1-2 | 4.82% (inactive) |  |
| CC[N+](CC)(CC)CCOc1cccc(OCC[N+](CC)(CC)CC)c1OCC[N+](CC)(CC)CC | 4.67% (inactive) |  |
| CN1C2CCC1CC(OC(=O)C(CO)c1ccccc1)C2 (configuration not stated) |  | inactive |
| COc1ccccc1OCC(O)CN1CCN(CC(=O)Nc2c(C)cccc2C)CC1 (configuration not stated) | 2.68% (inactive) |  |
| CNCCCC12CCC(c3ccccc31)c1ccccc12 | 1.86% (inactive) |  |
| COc1ccccc1OCCNCC(O)COc1cccc2[nH]c3ccccc3c12 (configuration not stated) | 5.11% (inactive) |  |
| Fc1ccc([C@@H]2CCNC[C@H]2COc2ccc3c(c2)OCO3)cc1 | 1.02% (inactive) |  |
| O=c1c(-c2ccc(O)cc2)coc2cc(O)cc(O)c12 | 8.31% (inactive) |  |
| NC(=O)OCC(COC(N)=O)c1ccccc1 | 6.63% (inactive) |  |
| NCCc1cnc[nH]1 | 7.89% (inactive) |  |
| CC(C)NCC(O)COc1ccc(CCOCC2CC2)cc1 (configuration not stated) | 4.58% (inactive) |  |
| CCC1(c2ccccc2)C(=O)NCNC1=O | 5.95% (inactive) |  |
| CC(C)C(=O)Nc1ccc([N+](=O)[O-])c(C(F)(F)F)c1 | 6.43% (inactive) |  |
| CN1C(C(=O)Nc2ccccn2)=C(O)c2ccccc2S1(=O)=O | 5.31% (inactive) |  |
| Cc1cc(C(C)(C)C)cc(C)c1CC1=NCCN1 | 5.39% (inactive) |  |
| COc1ccc(C2CNC(=O)C2)cc1OC1CCCC1 (configuration not stated) | 5.8% (inactive) |  |

| Structure (SMILES) | activity, negative = inhibition | Potency |
| --- | --- | --- |
| Cn1ccc2cc3c(cc21)CCN3C(=O)Nc1cccnc1 | 4.05% (inactive) |  |
| CCCNCC(O)COc1ccccc1C(=O)CCc1ccccc1 (configuration not stated) | 9.45% (inactive) |  |
| C[C@H]1c2cccc(O)c2C(O)=C2C(=O)[C@]3(O)C(O)=C(C(N)=O)C(=O)[C@@H](N(C)C)[C@@H]3[C@@H](O)[C@@H]21 | 8.55% (inactive) |  |
| Cc1cn([C@H]2C=C[C@@H](CO)O2)c(=O)[nH]c1=O | -2.23% (inactive) |  |
| OCCN1CCN(CCCN2c3ccccc3Sc3ccc(C(F)(F)F)cc32)CC1 | 19.8% (inactive) |  |
| NC(=O)NO | 11.6% (inactive) |  |
| Nc1nnc(-c2cccc(Cl)c2Cl)c(N)n1 | 9.63% (inactive) |  |
| CN(C)CCC=C1c2ccccc2C=Cc2ccccc21 | 7.61% (inactive) |  |
| Cc1cnc(C(=O)NCCc2ccc(S(=O)(=O)NC(=O)NC3CCCCC3)cc2)cn1 | 4.46% (inactive) |  |
| O=c1[nH]cc(F)c(=O)[nH]1 | 0.965% (inactive) |  |
| COc1nc(C)nc(Cl)c1NC1=NCCN1 | 7.14% (inactive) |  |
| NC(CO)C(=O)NNCc1ccc(O)c(O)c1O (configuration not stated) | 4.39% (inactive) |  |
| CC(C(=O)O)c1cccc(C(=O)c2ccccc2)c1 (configuration not stated) | 8.2% (inactive) |  |
| Clc1ccc2nsnc2c1NC1=NCCN1 | -4.8% (inactive) |  |
| Clc1ccc(C(c2ccccc2Cl)C(Cl)Cl)cc1 (configuration not stated) | -1.16% (inactive) |  |

What follows are compounds tested against phosphoglycerate mutase (Leishmania major) (UniProt Q4Q090) (assay: qHTS Validation Assay to Find Inhibitors of Phosphoglycerate Mutase (AID 504548; further: on the % scale 0 is the no-effect control and ±100 the full control effect)). Details: biochemical enzyme activity; series mostly up to 57.5 µM; activity change, negative = inhibition: at the top concentration.
Chain of phosphoglycerate mutase (Leishmania major) (Q4Q090 1-553): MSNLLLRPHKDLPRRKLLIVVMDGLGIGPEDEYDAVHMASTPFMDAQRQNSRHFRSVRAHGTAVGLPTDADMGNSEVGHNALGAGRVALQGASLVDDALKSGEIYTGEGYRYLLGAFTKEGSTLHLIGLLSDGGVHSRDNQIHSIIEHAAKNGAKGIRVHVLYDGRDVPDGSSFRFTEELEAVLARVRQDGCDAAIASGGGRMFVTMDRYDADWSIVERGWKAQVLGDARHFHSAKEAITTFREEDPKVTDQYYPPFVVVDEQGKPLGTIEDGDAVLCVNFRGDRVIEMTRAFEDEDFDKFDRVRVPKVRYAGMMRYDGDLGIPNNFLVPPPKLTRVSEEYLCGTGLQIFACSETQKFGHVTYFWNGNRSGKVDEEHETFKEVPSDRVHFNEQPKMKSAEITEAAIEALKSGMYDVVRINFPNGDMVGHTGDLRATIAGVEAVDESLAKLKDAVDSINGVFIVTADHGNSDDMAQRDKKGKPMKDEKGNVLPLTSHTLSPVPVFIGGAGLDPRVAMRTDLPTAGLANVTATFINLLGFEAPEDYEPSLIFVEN
Procedure, shortened: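 Luminescent end-point read-out via Kinase-GloPlus after a 10-minute development. Reaction: 1.25nM Leishmania major PGAM with substrate and compound, 45 minutes at room temperature in TEA buffer (pH 7.6) with MgCl2 and Tween-20.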

| Structure (SMILES) | activity change, negative = inhibition | outcome |
| --- | --- | --- |
| CCOC(=O)c1ncn2c1CN(C)C(=O)c1cc(F)ccc1-2 | -6.5% (inactive) |  |
| CC[N+](CC)(CC)CCOc1cccc(OCC[N+](CC)(CC)CC)c1OCC[N+](CC)(CC)CC | 2.77% (inactive) |  |
| CN1C2CCC1CC(OC(=O)C(CO)c1ccccc1)C2 (configuration not stated) |  | inactive |
| COc1ccccc1OCC(O)CN1CCN(CC(=O)Nc2c(C)cccc2C)CC1 (configuration not stated) | -0.887% (inactive) |  |
| CNCCCC12CCC(c3ccccc31)c1ccccc12 | 1.02% (inactive) |  |
| COc1ccccc1OCCNCC(O)COc1cccc2[nH]c3ccccc3c12 (configuration not stated) | -5.56% (inactive) |  |
| Fc1ccc([C@@H]2CCNC[C@H]2COc2ccc3c(c2)OCO3)cc1 | 6.16% (inactive) |  |
| O=c1c(-c2ccc(O)cc2)coc2cc(O)cc(O)c12 | -6.26% (inactive) |  |
| NC(=O)OCC(COC(N)=O)c1ccccc1 | 2.68% (inactive) |  |
| NCCc1cnc[nH]1 | -3.28% (inactive) |  |
| CC(C)NCC(O)COc1ccc(CCOCC2CC2)cc1 (configuration not stated) | 1.2% (inactive) |  |
| CCC1(c2ccccc2)C(=O)NCNC1=O | 9.21% (inactive) |  |
| CC(C)C(=O)Nc1ccc([N+](=O)[O-])c(C(F)(F)F)c1 | 12.8% (inactive) |  |
| CN1C(C(=O)Nc2ccccn2)=C(O)c2ccccc2S1(=O)=O | 2.36% (inactive) |  |
| Cc1cc(C(C)(C)C)cc(C)c1CC1=NCCN1 | 1.82% (inactive) |  |
| COc1ccc(C2CNC(=O)C2)cc1OC1CCCC1 (configuration not stated) | 4.29% (inactive) |  |

| Structure (SMILES) | activity change, negative = inhibition | outcome |
| --- | --- | --- |
| Cn1ccc2cc3c(cc21)CCN3C(=O)Nc1cccnc1 | -5.44% (inactive) |  |
| CCCNCC(O)COc1ccccc1C(=O)CCc1ccccc1 (configuration not stated) | -0.777% (inactive) |  |
| C[C@H]1c2cccc(O)c2C(O)=C2C(=O)[C@]3(O)C(O)=C(C(N)=O)C(=O)[C@@H](N(C)C)[C@@H]3[C@@H](O)[C@@H]21 | -2.51% (inactive) |  |
| Cc1cn([C@H]2C=C[C@@H](CO)O2)c(=O)[nH]c1=O | 1.57% (inactive) |  |
| OCCN1CCN(CCCN2c3ccccc3Sc3ccc(C(F)(F)F)cc32)CC1 | 5.56% (inactive) |  |
| NC(=O)NO | -3.41% (inactive) |  |
| Nc1nnc(-c2cccc(Cl)c2Cl)c(N)n1 | 2.75% (inactive) |  |
| CN(C)CCC=C1c2ccccc2C=Cc2ccccc21 | -6.05% (inactive) |  |
| Cc1cnc(C(=O)NCCc2ccc(S(=O)(=O)NC(=O)NC3CCCCC3)cc2)cn1 | 9.23% (inactive) |  |
| O=c1[nH]cc(F)c(=O)[nH]1 | -1.46% (inactive) |  |
| COc1nc(C)nc(Cl)c1NC1=NCCN1 | -0.837% (inactive) |  |
| NC(CO)C(=O)NNCc1ccc(O)c(O)c1O (configuration not stated) | 2.17% (inactive) |  |
| CC(C(=O)O)c1cccc(C(=O)c2ccccc2)c1 (configuration not stated) | 0.141% (inactive) |  |
| Clc1ccc2nsnc2c1NC1=NCCN1 | -10.7% (inactive) |  |
| Clc1ccc(C(c2ccccc2Cl)C(Cl)Cl)cc1 (configuration not stated) | 4.2% (inactive) |  |

These compounds were tested against Ubiquitin carboxyl-terminal hydrolase 1 (Homo sapiens) (UniProt O94782) (assay: Inhibitors of USP1/UAF1: Pilot qHTS (AID 504865;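 further: rhodamine fluorescence freed from ubiquitin-rhodamine substrate followed over time; top concentration of the series differs between compounds; on the % scale 0 is the no-effect control and ±100 the full control effect; nearly all actives have a fitted effect of over 35% in size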)). Details: purified USP1/UAF1, Ub-rhodamine cleavage fluorescence; series mostly up to 114 µM; activity change, negative = inhibition: at the top concentration.
Chain of Ubiquitin carboxyl-terminal hydrolase 1 (Homo sapiens) (O94782 whole entry, looked up): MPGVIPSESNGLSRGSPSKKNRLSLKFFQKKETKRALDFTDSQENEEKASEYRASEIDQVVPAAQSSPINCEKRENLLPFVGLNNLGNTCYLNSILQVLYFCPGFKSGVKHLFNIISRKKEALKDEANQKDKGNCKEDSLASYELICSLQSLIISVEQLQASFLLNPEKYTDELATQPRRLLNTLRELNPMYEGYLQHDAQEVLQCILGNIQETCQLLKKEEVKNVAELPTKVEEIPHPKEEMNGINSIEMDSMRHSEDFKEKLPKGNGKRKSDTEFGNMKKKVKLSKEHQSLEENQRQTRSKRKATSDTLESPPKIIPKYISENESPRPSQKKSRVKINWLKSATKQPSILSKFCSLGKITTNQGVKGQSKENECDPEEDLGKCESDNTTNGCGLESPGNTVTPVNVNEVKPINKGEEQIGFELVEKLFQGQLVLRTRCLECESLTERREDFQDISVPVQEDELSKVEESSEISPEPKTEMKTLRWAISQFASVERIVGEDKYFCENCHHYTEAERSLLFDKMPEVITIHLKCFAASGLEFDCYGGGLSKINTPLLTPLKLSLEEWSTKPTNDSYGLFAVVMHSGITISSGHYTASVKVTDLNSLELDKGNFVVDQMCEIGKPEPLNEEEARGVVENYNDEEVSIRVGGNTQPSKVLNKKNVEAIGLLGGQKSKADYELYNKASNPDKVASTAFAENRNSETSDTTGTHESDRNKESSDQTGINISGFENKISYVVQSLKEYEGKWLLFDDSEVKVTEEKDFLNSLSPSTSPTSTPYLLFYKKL
Procedure, shortened: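 USP1/UAF1 complex at 1 nM preincubated 15 min at room temperature with compound, then Ub-Rho substrate added at 150 nM final. Fluorescence (480/540 nm) read kinetically in 50 mM HEPES pH 7.8, 0.5 mM EDTA, 1 mM TCEP, 0.1 mg/ml BSA, 0.01% Tween-20.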

| Structure (SMILES) | Potency | activity change, negative = inhibition |
| --- | --- | --- |
| CCOC(=O)c1ncn2c1CN(C)C(=O)c1cc(F)ccc1-2 | inactive |  |
| CNCCCC12CCC(c3ccccc31)c1ccccc12 | inactive |  |
| COc1ccccc1OCCNCC(O)COc1cccc2[nH]c3ccccc3c12 (configuration not stated) | inactive |  |
| Fc1ccc([C@@H]2CCNC[C@H]2COc2ccc3c(c2)OCO3)cc1 |  | -3.49% (inactive) |
| NC(=O)OCC(COC(N)=O)c1ccccc1 | inactive |  |
| CC(C)NCC(O)COc1ccc(CCOCC2CC2)cc1 (configuration not stated) | inactive |  |
| CCC1(c2ccccc2)C(=O)NCNC1=O |  | -3.78% (inactive) |
| CC(C)C(=O)Nc1ccc([N+](=O)[O-])c(C(F)(F)F)c1 | inactive |  |
| CN1C(C(=O)Nc2ccccn2)=C(O)c2ccccc2S1(=O)=O | inactive |  |
| Cc1cc(C(C)(C)C)cc(C)c1CC1=NCCN1 | inactive |  |
| Cc1cn([C@H]2C=C[C@@H](CO)O2)c(=O)[nH]c1=O | inactive |  |
| Nc1nnc(-c2cccc(Cl)c2Cl)c(N)n1 | inactive |  |
| O=c1[nH]cc(F)c(=O)[nH]1 | inactive |  |
| NC(CO)C(=O)NNCc1ccc(O)c(O)c1O (configuration not stated) | inactive |  |
| Clc1ccc2nsnc2c1NC1=NCCN1 | inactive |  |
